Results taken from PubChem BioAssay (Tox21).
Values joined by “and” are separate entries in the source; they are usually repeats but may differ in a detail not shown here. Equal entries are not always repeated. Records with an inconclusive call do not appear. More than one record can exist for a structure, and the calls need not agree. Active and inactive are the calls of the source. Unless noted, the call rests on the fitted dose curve; in most records, active means well fitted curve in the direction sought with a large enough effect in the repeat runs; inconclusive means weak or mixed curves; inactive means no such curve, though single readings can be large; an effect the other way counts as inactive or inconclusive.

Assays:
[1] = qHTS assay to identify small molecule antagonists of the glucocorticoid receptor (GR) signaling pathway - cell viability counter screen (AID 720693); further: nearly all actives have a fitted effect of over 55% in size
[2] = qHTS assay for identifying genotoxic compounds that show differential cytotoxicity against isogenic chicken DT40 cell lines with known DNA damage response pathways - wild type cell line (AID 743012); further: nearly all actives have a fitted effect of over 60% in size; further: potency means the concentration at half of the fitted maximal effect
Method in brief: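 Cytotoxicity in repair-proficient parental chicken DT40 cells serves as the comparator for Rad54/Ku70- and Rev3-deficient lines. Cells were exposed to compounds for 40 h at 37 C/5% CO2, and ATP-based luminescence (CellTiter-Glo) measured viability.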

[3] = qHTS assay for identifying genotoxic compounds that show differential cytotoxicity against isogenic chicken DT40 cell lines with known DNA damage response pathways - Rad54/Ku70 mutant cell line (AID 743015); further: nearly all actives have a fitted effect of over 60% in size; further: potency means the concentration at half of the fitted maximal effect
[4] = qHTS assay to identify small molecule antagonists of the androgen receptor (AR) signaling pathway - cell viability counter screen (AID 743033; further: nearly all actives have a fitted effect of over 45% in size)
[5] = biological target: Androgen receptor (Homo sapiens) (UniProt P10275); test: qHTS assay to identify small molecule agonists of the androgen receptor (AR) signaling pathway (AID 743036; active means well fitted activation curve with a large enough effect in the signal ratio in the repeat runs, with a control signal flat, not every such curve was filed as active; the % refers to the signal ratio)
Sequence of Androgen receptor (Homo sapiens) (P10275 whole entry, looked up): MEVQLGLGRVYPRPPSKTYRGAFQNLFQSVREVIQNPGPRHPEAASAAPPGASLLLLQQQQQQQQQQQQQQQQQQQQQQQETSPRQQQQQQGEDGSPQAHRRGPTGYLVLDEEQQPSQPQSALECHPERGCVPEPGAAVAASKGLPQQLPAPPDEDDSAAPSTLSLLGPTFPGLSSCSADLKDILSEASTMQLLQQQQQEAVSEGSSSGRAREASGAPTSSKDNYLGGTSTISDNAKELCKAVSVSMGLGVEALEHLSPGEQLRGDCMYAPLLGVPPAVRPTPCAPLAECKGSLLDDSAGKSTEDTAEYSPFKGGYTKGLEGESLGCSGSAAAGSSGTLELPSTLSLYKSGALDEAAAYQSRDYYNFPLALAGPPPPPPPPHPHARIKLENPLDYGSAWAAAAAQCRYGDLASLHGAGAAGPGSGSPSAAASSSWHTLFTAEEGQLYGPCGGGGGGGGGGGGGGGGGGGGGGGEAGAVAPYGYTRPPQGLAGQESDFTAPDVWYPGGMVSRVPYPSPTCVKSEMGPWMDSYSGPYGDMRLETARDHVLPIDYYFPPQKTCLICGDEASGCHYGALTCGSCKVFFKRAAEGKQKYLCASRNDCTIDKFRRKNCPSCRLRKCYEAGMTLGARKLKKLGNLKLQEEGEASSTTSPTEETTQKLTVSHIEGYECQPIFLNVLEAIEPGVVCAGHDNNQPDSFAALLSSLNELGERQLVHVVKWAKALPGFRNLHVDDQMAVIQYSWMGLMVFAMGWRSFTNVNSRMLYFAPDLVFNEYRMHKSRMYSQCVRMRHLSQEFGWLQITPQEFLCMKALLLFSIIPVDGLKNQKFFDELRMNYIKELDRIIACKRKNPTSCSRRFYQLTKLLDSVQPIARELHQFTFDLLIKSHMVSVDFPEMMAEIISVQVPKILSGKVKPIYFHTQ
Method in brief: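 Activation was read as beta-lactamase FRET signal from LiveBLAzer B/G substrate, added for 2 h at room temperature. Before that, GeneBLAzer AR-UAS-bla GripTite (HEK293) cells had 16 h compound exposure at 37C.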

[6] = biological target: Androgen receptor (Homo sapiens) (UniProt P10275); test: qHTS assay to identify small molecule agonists of the androgen receptor (AR) signaling pathway using the MDA cell line (AID 743040; further: nearly all actives have a fitted effect of over 20% in size); details: MDA-kb2 AR-luc cells, MMTV luciferase, 16 h, stronger effect = higher value
Method in brief: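 Testing was done with the MDA-kb2 AR-luc line, a human breast carcinoma stably transfected with MMTV-luciferase containing AR and GR response elements. Cells were exposed 16 h at 37C before ONE-Glo luminescence detection.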

[7] = qHTS assay to identify small molecule antagonists of the androgen receptor (AR) signaling pathway using the MDA cell line - cell viability counter screen (AID 743041; further: nearly all actives have a fitted effect of over 45% in size)
Method in brief: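 Compound exposure lasted 16 h at 37C in MDA-kb2 AR-luc cells stimulated with R1881. Protease-based CellTiter-Fluor reagent was applied for the final 30 min and fluorescence measured.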

[8] = biological target: Androgen receptor (Homo sapiens) (UniProt P10275); test: qHTS assay to identify small molecule antagonists of the androgen receptor (AR) signaling pathway using the MDA cell line (AID 743042; further: nearly all actives have a fitted effect of over 55% in size)
Method in brief: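 MDA-kb2 breast carcinoma cells carrying MMTV-luciferase (AR/GR responsive) were co-treated with compounds and the agonist R1881 for 16 h at 37C. Inhibition read as ONE-Glo luminescence; CellTiter-Fluor fluorescence measured in parallel for cytotoxicity.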

[9] = qHTS assay to identify small molecule antagonists of the thyroid receptor (TR) signaling pathway - cell viability counter screen (AID 743064); further: nearly all actives have a fitted effect of over 50% in size; further: potency means the concentration at half of the fitted maximal effect
Method in brief: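 In-well cytotoxicity read by CellTiter-Fluor (30 min, 37 C) following 23.5 h exposure of GH3 cells bearing a TRE-luciferase sensor. Compounds were added alongside 1 nM (final) T3 to drive TR transactivation.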

[10] = qHTS assay to identify small molecule antagonists of the thyroid receptor (TR) signaling pathway (AID 743065); further: nearly all actives have a fitted effect of over 55% in size
Method in brief: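 GH3.TRE-Luc rat pituitary cells (two TREs driving luciferase) were dosed with compound, then stimulated with 1 nM T3 (final) for 23.5 h at 37 C. ONE-Glo luminescence was the read-out, with CellTiter-Fluor fluorescence as the cytotoxicity counter-screen.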

[11] = system: thyroid hormone receptor (rat, GH3 cells); test: qHTS assay to identify small molecule agonists of the thyroid receptor (TR) signaling pathway (AID 743066; calls by dose curve)
[12] = qHTS assay to identify small molecule antagonists of the estrogen receptor alpha (ER-alpha) signaling pathway - cell viability counter screen (AID 743074; calls by dose curve; further: nearly all actives have a fitted effect of over 45% in size)
[13] = biological target: Estrogen receptor (Homo sapiens) (UniProt P03372); test: qHTS assay to identify small molecule agonists of the estrogen receptor alpha (ER-alpha) signaling pathway (AID 743075; calls by dose curve)
Sequence of Estrogen receptor (Homo sapiens) (P03372 whole entry, looked up): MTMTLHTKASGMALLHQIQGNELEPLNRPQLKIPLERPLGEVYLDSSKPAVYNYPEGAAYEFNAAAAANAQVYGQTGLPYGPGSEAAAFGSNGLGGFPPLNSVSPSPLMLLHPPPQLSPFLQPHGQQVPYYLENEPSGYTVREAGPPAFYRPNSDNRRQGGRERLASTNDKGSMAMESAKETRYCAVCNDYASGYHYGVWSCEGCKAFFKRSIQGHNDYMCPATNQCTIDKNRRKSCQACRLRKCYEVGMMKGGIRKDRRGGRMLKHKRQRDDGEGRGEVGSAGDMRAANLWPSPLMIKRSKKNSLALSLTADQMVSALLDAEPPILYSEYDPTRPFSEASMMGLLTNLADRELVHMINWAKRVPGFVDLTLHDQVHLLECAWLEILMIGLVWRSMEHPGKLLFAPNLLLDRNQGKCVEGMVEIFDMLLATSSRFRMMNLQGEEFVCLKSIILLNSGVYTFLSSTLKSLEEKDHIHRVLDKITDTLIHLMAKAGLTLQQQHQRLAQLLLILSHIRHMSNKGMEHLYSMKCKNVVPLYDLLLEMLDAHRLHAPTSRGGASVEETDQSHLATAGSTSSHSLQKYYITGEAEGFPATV

[14] = biological target: Estrogen receptor (Homo sapiens) (UniProt P03372); test: qHTS assay to identify small molecule agonists of the estrogen receptor alpha (ER-alpha) signaling pathway using the BG1 cell line (AID 743079); details: BG1Luc4E2 cells, ERE-luciferase agonist, 22 h; activation: at 70.3 µM (top of the series) unless noted; further: nearly all actives have a fitted effect of over 20% in size; further: potency means the concentration at half of the fitted maximal effect
[15] = qHTS assay to identify small molecule antagonists of the estrogen receptor alpha (ER-alpha) signaling pathway using the BG1 cell line (AID 743080; calls by dose curve;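 further: BG1 cells stimulated with 17beta-estradiol alongside compound; nearly all actives have a fitted effect of over 25% in size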)
Method in brief: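 Endogenous full-length ER-alpha in BG1-Luc-4E2 cells drives a stably integrated 4×ERE luciferase gene; compounds were tested against 17beta-estradiol over 21.5 h, with luminescence and multiplexed viability fluorescence recorded.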

[16] = qHTS assay to identify small molecule antagonists of the estrogen receptor alpha (ER-alpha) signaling pathway using the BG1 cell line - cell viability counter screen (AID 743081);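 further: compound given together with 17beta-estradiol as the ER stimulus; nearly all actives have a fitted effect of over 45% in size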
[17] = biological target: Aromatase (Homo sapiens) (UniProt P11511); test: qHTS assay to identify aromatase inhibitors (AID 743083); further: nearly all actives have a fitted effect of over 55% in size
Sequence of Aromatase (Homo sapiens) (P11511 whole entry, looked up): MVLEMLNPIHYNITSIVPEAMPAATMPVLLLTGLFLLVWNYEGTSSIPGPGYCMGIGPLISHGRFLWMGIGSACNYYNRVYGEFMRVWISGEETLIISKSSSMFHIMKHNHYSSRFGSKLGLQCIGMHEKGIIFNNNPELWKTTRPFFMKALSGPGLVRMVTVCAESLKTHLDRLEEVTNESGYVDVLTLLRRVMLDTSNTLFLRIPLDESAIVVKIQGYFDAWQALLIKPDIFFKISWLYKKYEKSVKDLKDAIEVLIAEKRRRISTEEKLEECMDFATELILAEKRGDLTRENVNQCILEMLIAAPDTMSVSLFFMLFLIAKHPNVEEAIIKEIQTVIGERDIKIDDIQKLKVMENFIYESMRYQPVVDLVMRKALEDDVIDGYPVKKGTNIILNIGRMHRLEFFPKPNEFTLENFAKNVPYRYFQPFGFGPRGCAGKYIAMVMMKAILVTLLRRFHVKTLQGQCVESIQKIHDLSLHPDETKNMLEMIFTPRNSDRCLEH

[18] = biological target: Androgen receptor (Homo sapiens) (UniProt P10275); test: qHTS assay to identify small molecule antagonists of the androgen receptor (AR) signaling pathway (AID 743035; active means well fitted inhibition curve with a large enough effect in the signal ratio in the repeat runs, not every such curve was filed as active; the % refers to the signal ratio)
Method in brief: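 Steps: seed AR-UAS-bla GripTite HEK293 cells, incubate 4 h at 37C; pin in test compound, then add agonist R1881; incubate 16 h at 37C; add LiveBLAzer B/G FRET substrate, 2 h at room temperature; read fluorescence.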

[19] = biological target: Estrogen receptor (Homo sapiens) (UniProt P03372); test: qHTS assay to identify small molecule antagonists of the estrogen receptor alpha (ER-alpha) signaling pathway (AID 743069; active means well fitted curve in the direction sought with a large enough effect in the signal ratio in the repeat runs, not every such curve was filed as active; the % refers to the signal ratio)
Method in brief: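 In this cell-based reporter format, GripTite HEK293 cells harbouring ER-alpha-UAS-bla were grown overnight with 2% charcoal-stripped FBS, dosed with DMSO-dissolved compounds, then challenged with 17beta-estradiol. After 18 hr at 37C, beta-lactamase activity was detected by FRET fluorescence.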

[20] = qHTS assay for identifying genotoxic compounds that show differential cytotoxicity against isogenic chicken DT40 cell lines with known DNA damage response pathways - Rev3 mutant cell line (AID 743014); further: nearly all actives have a fitted effect of over 55% in size; further: potency means the concentration at half of the fitted maximal effect
On the % scale 0 is the no-effect control and ±100 the full control effect.

CNC(=O)Oc1cccc2c1OC(C)(C)C2
inactive and 24.3 µM (active): Potency [14]
inactive: Potency [1] | Potency [2] | Potency [3] | Potency [4] | Potency [5] | activity change ([6]; at 70.3 µM (top of the series)) 1.41% | activity change ([6]; at 95 µM (top of the series)) 1.74% | Potency [7] | Potency [8] | Potency [9] | Potency [10] | Potency [11] | Potency [12] | Potency [13] | Potency [15] | Potency [16] | Potency [17]

CCC1(c2ccc(N)cc2)CCC(=O)NC1=O (configuration not stated)
inactive: Potency [1] | Potency [2] | Potency [3] | Potency [4] | Potency [18] | Potency [5] | activity change ([6]; at 70.3 µM (top of the series)) -1.61% and 2% | Potency [7] | Potency [8] | Potency [9] | Potency [10] | Potency [11] | Potency [19] | Potency [12] | Potency [13] | Potency [14] | Potency [15] | Potency [16]

CC1CC(=O)O1 (configuration not stated)
inactive: Potency [1] | Potency [2] | Potency [20] | Potency [3] | Potency [4] | Potency [7] | Potency [9] | Potency [10] | Potency [11] | Potency [12] | Potency [16] | Potency [17]

Cc1ccc(N=CN(C)C=Nc2ccc(C)cc2C)c(C)c1
inactive and 48.5 µM (active): Potency [9]
inactive: Potency [1] | Potency [4] | Potency [7] | Potency [11] | Potency [12] | Potency [13] | Potency [14] | Potency [15] | Potency [16] | Potency [17]
inactive and 38.5 µM (active): Potency [20]
inactive and 30.6 µM (active): Potency [2] | Potency [3]

C[N+](C)(C)CC(=O)O
inactive: Potency [1] | Potency [2] | Potency [20] | Potency [3] | Potency [4] | Potency [7] | Potency [9] | Potency [11] | Potency [19] | Potency [12] | Potency [13] | Potency [14] | Potency [15] | Potency [16] | Potency [17]
